Compounds with a hit are over-represented: about 2.8% of the library has one in this group of screens.
Exocytosis inh: lytic granule exocytosis inhibition. inhibition, % at 10 µM. TALL-104 LAMP-1 surface exposure, flow cytometry; cells stimulated with thapsigargin and PMA. AID 651702. 0.66% of 360,000 active;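 active = inhibition above about 55%, limit read from the data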
IDE inh: cellular human IDE inhibition; P14735; inhibition, % at 5.59 µM; 0.41% of 320,000 active; HEK cells, FAbetaB cleavage, fluorescence polarization;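 active = percent inhibition above the average of all tested compounds plus 3 SD, set per screening campaign, cut at about 16% in these data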;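 note: IDE supplied by intact live HEK cells; FP after avidin binding of uncleaved biotin substrate so inhibition keeps polarization high; 0% = DMSO wells and 100% = 60 µM reference IDE inhibitor Ii1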
Target sequence (P14735 whole entry, looked up): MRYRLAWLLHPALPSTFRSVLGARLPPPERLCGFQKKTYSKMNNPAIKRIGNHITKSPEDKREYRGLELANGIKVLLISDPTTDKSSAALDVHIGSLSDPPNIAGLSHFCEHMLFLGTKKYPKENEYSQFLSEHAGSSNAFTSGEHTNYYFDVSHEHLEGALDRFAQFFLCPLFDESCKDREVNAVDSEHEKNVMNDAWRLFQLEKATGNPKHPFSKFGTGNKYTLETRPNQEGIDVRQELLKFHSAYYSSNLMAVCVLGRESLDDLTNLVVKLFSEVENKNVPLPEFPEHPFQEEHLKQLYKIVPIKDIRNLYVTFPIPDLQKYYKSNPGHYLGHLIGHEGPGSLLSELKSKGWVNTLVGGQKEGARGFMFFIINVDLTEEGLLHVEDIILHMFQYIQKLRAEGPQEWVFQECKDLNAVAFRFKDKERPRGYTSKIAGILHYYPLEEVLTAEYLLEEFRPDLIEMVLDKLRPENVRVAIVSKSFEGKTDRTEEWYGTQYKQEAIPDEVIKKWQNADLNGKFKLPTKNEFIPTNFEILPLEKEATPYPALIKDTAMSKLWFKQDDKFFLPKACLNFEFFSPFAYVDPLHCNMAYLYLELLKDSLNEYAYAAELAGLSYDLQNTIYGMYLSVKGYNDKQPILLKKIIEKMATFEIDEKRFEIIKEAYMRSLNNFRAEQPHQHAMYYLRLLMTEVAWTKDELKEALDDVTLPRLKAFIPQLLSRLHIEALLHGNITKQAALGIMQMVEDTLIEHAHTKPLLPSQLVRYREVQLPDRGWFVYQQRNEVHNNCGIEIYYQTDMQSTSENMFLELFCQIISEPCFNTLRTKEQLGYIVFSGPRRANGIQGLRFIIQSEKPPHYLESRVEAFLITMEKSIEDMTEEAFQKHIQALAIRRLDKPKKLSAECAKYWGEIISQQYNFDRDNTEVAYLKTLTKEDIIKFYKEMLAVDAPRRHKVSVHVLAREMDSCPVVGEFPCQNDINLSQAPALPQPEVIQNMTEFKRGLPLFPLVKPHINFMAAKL
PP1 counter: PP1-alpha (human) inhibition in PP5 counter-screen. P62136. purified PP1alpha, OMFP fluorescence. inhibition, % at 6.7 µM. 0.9% of 320,000 active. AID 2235;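 active = inhibition above the mean inhibition of all tested compounds plus 3 SD, computed separately for each screening campaign, cut at about 15% in these data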
SKKanGAS inh: SKKanGAS growth inhibition; 1.3% of 300,000 active; AID 1662; inhibition, % at 7.5 µM; S. pyogenes SKKanGAS, kanamycin growth, BacTiter-Glo, 6 h;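 active = mean replicate score, as percent of positive control median, at least 50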;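 note: strain carries kanamycin resistance gene driven by streptokinase promoter and grows in 40 µg/ml kanamycin; loss of luminescence reflects streptokinase promoter inhibition or plain growth inhibition; 0% = median of DMSO wells and 100% = positive control at its reference dose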
IDE act: IDE (human) activation, cell-based | HEK cells, FAbeta-B cleavage, fluorescence polarization; 0% vehicle, 100% cell-free pure enzyme wells | activation, % at 5.96 µM | 0.073% of 340,000 active;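 active = activation above the mean of all tested compounds plus 3 SD, set per screening campaign, cut at about 17% in these data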
PP5 primary: blocks human protein phosphatase 5 activity; 0.18% of 320,000 active; P53041; inhibition, % at 6.7 µM; purified PP5c, OMFP substrate fluorescence;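 active = inhibition above the campaign's mean inhibition across all tested compounds plus 3 SD, cut at about 9.5% in these data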;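 note: 0% = DMSO only and 100% = 100 µM cantharidin control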
PP1 confirm: human PP1 phosphatase inhibition, confirmation. inhibition, % at 6.7 µM. purified PP1alpha, OMFP substrate fluorescence. AID 2358. 52% of 1,900 active. shares compounds with PP1 counter;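 active = mean PP1 inhibition above a set limit taken from the earlier primary screen, cut at about 15% in these data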
PP5 inh counter: PP5 phosphatase inhibition, counter-screen for PP1 inhibitors; shares compounds with PP1 counter; purified PP5c, OMFP fluorescence; inhibition, % at 6.7 µM; 4% of 1,900 active; AID 2360;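 active = mean PP5 inhibition over triplicate wells above about 9.5% taken from the earlier PP1 screen, limit read from the data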
The depositor's hits bear a star; x = no result shown.

SMILES	Exocytosis inh	IDE inh	PP1 counter	SKKanGAS inh	IDE act	PP5 primary	PP1 confirm	PP5 inh counter
OC[C@@H]1CN(Cc2ccccc2)C[C@H](n2cnc3c(NC4CCCC4)ncnc32)O1	-8	x	x	x	x	x	x	x
CCCCN(CC)S(=O)(=O)c1ccc(C(=O)Nc2nnc(-c3cccs3)o2)cc1	x	-6	26*	98*	x	9	18*	0
CCCNC(=O)N[C@H]1C=C[C@H](CC(=O)OC)O[C@@H]1CO	0	x	x	x	x	x	x	x
CCOc1ccc(C2C3=C(Nc4nc(N)[nH]c(=O)c42)c2ccccc2C3=O)cc1 (stereo not given)	5	-3	2	11	6	1	x	x
COc1ccc(NC(=O)c2c(-c3ccccc3)noc2C)c(OC)c1	0	6	-2	-5	7	2	x	x
CC(C)CN1C(=S)SC(C)(C)C1n1oc(=O)n(-c2ccccc2)c1=O (stereo not given)	14	-2	1	10	6	4	x	x
C[C@@H]1C[C@H]2[C@@H]3CCC4=CC(=O)C=C[C@]4(C)[C@@]3(Cl)[C@@H](O)C[C@]2(C)[C@@]1(OC(=O)c1ccco1)C(=O)CCl	8	9	23*	x	-2	3	27*	-6
CCCCNc1c(-c2ccc(OC)c(SC(C)CC)c2)nc2ccc(C)cn12 (stereo not given)	31	-2	x	x	10	x	x	x
CCN(CC)S(=O)(=O)c1ccc(N2CC(C(=O)NC3(C)CCS(=O)(=O)C3)CC2=O)cc1 (stereo not given)	3	4	-1	x	1	0	x	x
C=C(C)C(=O)Nc1cccc(C2=NOC3(C2)C[C@@H](C(N)=O)N(C(=O)C2(C)CC2)C3)c1 (stereo not given in full)	5	-1	23*	0	-1	2	2	-3
Cc1ccc(CN(Cc2ccccc2)C(=S)NCC(=O)NCc2cccnc2)o1	1	0	6	-4	8	-1	x	x
Cc1cccc(S(=O)(=O)Nc2ccc(-n3c(C)nc4ccccc4c3=O)cc2)c1	-8	-3	0	14	0	-2	x	x
COc1ccc(-n2c(COc3ccc(Cl)cc3)nnc2SCc2ccc(C#N)cc2)cc1	4	0	20*	22	2	5	5	6
Cc1cccc(C)c1Nc1nnc(SCC(=O)Nc2cc(S(=O)(=O)N3CCCCC3)ccc2Cl)s1	4	-2	24*	20	-7	4	21*	0
CC(C)C(=O)N1CCN(c2ccccc2NC(=O)c2ccc(Br)o2)CC1	0	1	x	x	2	x	x	x
COCCN1C(=O)Cc2c1nc(N)c1c(N)nc(N3CCN(c4ccc(F)cc4)CC3)c(C#N)c21	-3	-1	19*	12	4	1	8	7
COc1cc(/C=C/C(=O)c2cccc([N+](=O)[O-])c2)cc(OC)c1OC	-2	0	0	-13	-2	0	x	x
O=C(Nc1nc(-c2nc3ccccc3s2)cs1)C1CC1	-6	3	24*	0	5	1	26*	0
Cc1ccc(C(NC(=O)C(C)C)c2cc([N+](=O)[O-])c3cccnc3c2O)cc1 (stereo not given)	2	2	26*	89*	-12	5	20*	-1
CCc1ccc([C@@H]2CC=C(C(=O)O)[C@H](c3ccc(Cl)cc3)N2S(=O)(=O)c2ccc(C)cc2)cc1	3	3	19*	x	4	3	12	0
O=C(Nc1cccc(NC(=O)c2ccc(Br)o2)n1)c1ccc(Br)o1	-4	4	35*	-11	-8	5	31*	-4
O=C(O)C1Nc2c(O)cc(Cl)c([N+](=O)[O-])c2C2C=CCC12 (stereo not given)	-1	-3	42*	5	9	1	6	-3
COc1ccc(C(=O)Nc2cccc(/C=C(\CCC(=O)O)c3nc4ccccc4s3)c2)cc1	-1	-2	23*	52*	-3	1	11	-2
Cc1ccc(-c2nnc(-n3ncc(C#N)c3N)c3ccccc23)cc1C	1	-1	-3	-1	1	0	x	x
CC(C)n1c(=O)c2ccccc2n1Cc1cn(-c2ccccc2)nn1	-1	x	x	x	x	x	x	x
SMILES	Exocytosis inh	IDE inh	PP1 counter	SKKanGAS inh	IDE act	PP5 primary	PP1 confirm	PP5 inh counter
Cc1ccc(OCc2nnn(CC(=O)NS(=O)(=O)c3c(C)noc3C)c2-c2ccccc2)cc1	2	x	x	x	x	x	x	x
COc1ccc(NC(=O)CSc2nc(O)cc(=O)n2-c2ccccc2OC)cc1	6	2	21*	87*	8	0	1	-3
O=c1cc(-c2ccc(C3CCCCC3)cc2)[nH][nH]1	4	10	18*	9	2	3	-2	-4
CCOC(=O)c1sc(N2C(=O)C(O)=C(C(=O)c3ccc(C)o3)C2c2cccc([N+](=O)[O-])c2)nc1C (stereo not given)	4	0	35*	61*	6	3	21*	-2
Cc1[nH]c(C)c(S(=O)(=O)N2CCN(c3ccccc3F)CC2)c1C(=O)N1CCCC1	9	7	1	-1	-4	2	x	x
O=C(Nc1cccc(S(=O)(=O)NC2=NCCC2)c1)c1cc(-c2ccco2)nc2ccccc12	-6	-1	26*	3	-1	1	6	-5
O=C(C1=C(O)C(=O)N(CCN2CCOCC2)C1c1ccc(Br)cc1)c1cc2ccccc2o1 (stereo not given)	-8	3	23*	-1	0	3	12	3
NC(=O)[C@H]1CC2(CC(c3cccc(NC(=O)CC(c4ccccc4)c4ccccc4)c3)=NO2)CN1C(=O)c1ccccc1C(=O)c1ccccc1 (stereo not given in full)	10	4	19*	29	1	3	12	0
CN(Cc1ccc(F)cc1)S(=O)(=O)c1nnc(NC(=O)c2ccccc2Br)s1	8	1	-1	45	4	1	x	x
COC(=O)c1cc2sccc2n1CC(=O)N(C)c1ccccc1	1	1	43*	0	5	4	2	0
O=C(Nc1nnc(C2=COCCO2)o1)c1ccc(Cc2ccccc2)cc1	1	-2	22*	93*	0	0	20*	-1
CCN(CC)S(=O)(=O)c1ccc2c(c1)N(CC(=O)NCc1ccccn1)C(=O)CO2	0	-2	-2	-11	-1	-1	x	x
COc1ccc(-c2cn(CCO)c(-c3ccc(Cl)nc3)n2)cc1	6	-5	-5	x	4	0	x	x
